Compound activity as filed in PubChem.
In the library only some 5.7% were active in any assay of this set; here they are far more common.
Giardia killer – kills Giardia lamblia; 340,000 compounds, 0.15% hits; activity change, % at 7.66 µM, hits read low; Giardia lamblia trophozoite viability; in the data active = activity change below about -80%; inconclusive = between about -30% and that limit;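 note: parasites exposed to compound for two days anaerobically before the ATP read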
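Giardia trophozoites, 100 cells per well, were exposed to compounds for 48 hrs at 37 deg C under anaerobic conditions; viability was then read as ATP content by bioluminescence after 15-30 min at room temperature.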
KB-V1 cytotox – KB-V1 MDR subline cytotoxicity. KB-V1 MDR cells viability, CellTiter-Glo, 72 h. AID 1347076. Potency, µM (series often up to 46.1 µM), most hits filed as cytotoxic. 400,000 compounds, 3.4% hits; note: potency is the fitted concentration of half-maximal effect; nearly all actives have a fitted effect of over 60% in size
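Compound-treated KB-V1 multidrug-resistant cells, 72 h, 37 degrees C; viability by CellTiter-Glo. Fitted qHTS curves give the values.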
Nrf2 block – inhibitors of Nrf2 signaling; Potency, µM (doses to about 46 µM), inactives show at the top dose activity change, negative = inhibition, usual class: inhibitors; AID 504444; 360,000 compounds, 2.1% hits; A549 ARE-Fluc reporter, luciferase luminescence, 18-24 h; note: potency is the fitted concentration of half-maximal effect; nearly all actives have a fitted effect of over 60% in size
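A549 ARE_Fluc cells (5000/well, 5% FBS OPTI-MEM) pre-incubated 2 h, then treated with compounds 18-24 h at 37C/5% CO2 in concentration-response. CellTiter-Fluor viability read first; BugLite luciferase luminescence after 15 min at room temperature gives Nrf2 activity.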
KB-3-1 tox – KB-3-1 parental cell cytotoxicity; AID 1347075; KB-3-1 viability, CellTiter-Glo ATP luminescence, 72 h; Potency, µM (highest dose often 46.1 µM), actives largely listed as cytotoxic; 400,000 compounds, 1.4% hits; note: potency is the fitted concentration of half-maximal effect; nearly all actives have a fitted effect of over 60% in size
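Cells are dispensed, compounds pinned in, plates held at 37 °C for 72 h, then CellTiter-Glo is added and luminescence read after 10 minutes. Cell line: parental KB-3-1 in phenol-red-free DMEM, 10% FBS.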
PI4K2A inh – blocks human PI4K2A kinase activity; AID 1346378; purified PI4K2A, ADP-Glo luminescence, 1 h; stronger effect = lower value; activity change, negative = inhibition, % at 76.9 µM; Q9BTU6; 420,000 compounds, 0.13% hits; in the data active = activity change below about -50%; inconclusive = mostly about -30% to -49%;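 note: -100% = wells without enzyme as full effect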
Target sequence (Q9BTU6 whole entry, looked up): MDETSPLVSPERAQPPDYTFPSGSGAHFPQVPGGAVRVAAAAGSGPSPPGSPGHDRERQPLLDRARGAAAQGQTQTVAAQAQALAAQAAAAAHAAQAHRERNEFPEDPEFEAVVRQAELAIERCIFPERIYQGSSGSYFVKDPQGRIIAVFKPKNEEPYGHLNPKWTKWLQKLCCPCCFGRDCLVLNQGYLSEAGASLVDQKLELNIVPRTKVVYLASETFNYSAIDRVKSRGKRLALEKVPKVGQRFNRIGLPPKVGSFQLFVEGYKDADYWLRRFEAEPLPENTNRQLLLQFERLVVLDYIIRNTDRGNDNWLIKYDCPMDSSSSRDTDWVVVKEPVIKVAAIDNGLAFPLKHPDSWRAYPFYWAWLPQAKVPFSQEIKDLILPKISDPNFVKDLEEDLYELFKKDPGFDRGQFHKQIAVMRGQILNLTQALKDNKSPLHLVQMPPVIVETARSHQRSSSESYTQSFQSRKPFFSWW
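PI4K2A activity was measured by ADP-Glo luminescence: enzyme (4 ug/mL stock) and phosphatidylinositol (1.2 mM stock) in Tris pH 7.5/MgCl2/EGTA/Triton X-100 buffer were reacted with ATP (300 microM stock) for one hour at ambient temperature.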
A549 tox – counter-screen for Nrf2 inhibitors: cytotoxicity in A549 cells. A549 ARE-Fluc cells, CellTiter-Fluor viability, 18-24 h. Potency, µM (titrated, usually from 46 µM), without a hit: at the highest dose activity change, negative = cytotoxicity, actives largely listed as inhibitors. 390,000 compounds, 0.16% hits. AID 504648; note: potency is the fitted concentration of half-maximal effect
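A549 ARE-Fluc cells in 5% FBS OPTI-MEM, 5000 cells/well, rested 2 h then exposed to compounds in concentration-response for 18-24 h at 37 °C. Viability by CellTiter-Fluor fluorescence (Ex 405/Em 525) after 30 min; luciferase luminescence (BugLite, 15 min, RT) read afterwards.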
* marks the source's active call; other numbers are inactive results; i = inactive; ? = inconclusive; · = no result given. Unless noted, calls come from the whole dose curve; as a rule, active = well fitted curve in the direction sought with a large enough effect; inconclusive = small, poorly fitted or top-dose-only effect, or another doubt; inactive = no such curve, though single readings can be large; an effect the other way counts as inactive or inconclusive. Unless noted, % is set by controls: 0 for no effect and ±100 for the full control effect.

SMILES | Giardia killer | KB-V1 cytotox | Nrf2 block | KB-3-1 tox | PI4K2A inh | A549 tox
CC(=O)Nc1ccc(C(=O)Nc2cccc(S(=O)(=O)N(C)c3ccccc3)c2)cc1 | 10 | i | ? | i | 2 | 1%
CCOC(=O)C1CCN(Cc2cc(C(C)C)c(O)c(C(C)C)c2)CC1 | -28 | ? | 1% | i | 6 | 2%
O=C(CN(Cc1ccccc1)C1=NCCS1)c1ccccc1 | 2 | 18µM* | 1% | i | -8 | 0%
COc1ccc(NC(=O)c2nnn(Cc3cccc(F)c3)c2N)c(OC)c1 | -25 | i | -11% | 6.5µM* | 1 | -15%
O=C(O)CCN1C(=O)/C(=C/c2ccc(F)cc2F)SC1=S | · | · | · | · | -1 | ·
COc1cccc(CNC(=O)C2CCN(S(=O)(=O)c3ccc4c(c3)NC(=O)C(C)S4)CC2)c1 (stereo not given) | 3 | i | 18µM* | i | -11 | -5%
Cc1cc(=O)c2cc(C(=O)Nc3ccccc3C)ccc2[nH]1 | · | i | 21µM* | i | -5 | 7%
O=C(CSc1ncc2c(n1)-c1cc(Cl)ccc1N(Cc1ccccc1)S2(=O)=O)Nc1ccc(F)cc1F | · | 13µM* | -1% | i | 0 | -3%
CCCCCCCCCCCCCCCCn1cc[n+](C)c1 | ? | i | 8.2µM* | 4.1µM* | -1 | ?
Cc1cccc(C)c1NC(=O)Cn1c(=O)n(Cc2ccc(C(=O)NCc3ccco3)cc2)c(=O)c2sccc21 | · | i | 18µM* | ? | -12 | -22%
CNS(=O)(=O)c1ccc(N2CCCC2)c([N+](=O)[O-])c1 | -14 | i | 1% | i | 2 | -5%
CCCCc1c(-c2ccc(F)cc2F)ncn1CCc1ccccc1OC | · | ? | · | ? | 1 | ·
C=CCn1c(NC(=O)c2ccc(C)cc2)c(C#N)sc1=N | -9 | 1.3µM* | 18% | 5.2µM* | -4 | 1%
COc1ccc(NC(=O)COC(=O)C(NC(=O)c2ccc(C)cc2)C(C)C)cn1 (stereo not given) | 12 | 15µM* | 0% | i | -1 | -1%
NC(=O)c1sc(-c2ccsc2)cc1NS(=O)(=O)c1ccc(C(F)(F)F)cc1 | -14 | ? | 15µM* | i | 4 | -16%
CC1(C)Cc2ccccc2-c2nnc(SCC(=O)N3CCc4ccccc43)n21 | 2 | 4.1µM* | -18% | i | -4 | 27%
c1ccc(-c2ccc(C3=Nn4c(nnc4-c4ccccn4)SC3)cc2)cc1 | · | · | · | · | 3 | ·
CCCCCC(=O)NNC(=S)NC(=O)c1cccc([N+](=O)[O-])c1 | 1 | ? | 4% | ? | 0 | -3%
COc1ccc(C)cc1-n1nnc(-c2nc(-c3ccccc3Cl)no2)c1N | · | i | -5% | i | -2 | 0%
Nc1[nH]c(C(=O)c2ccccc2)c(-c2ccc3ccccc3c2)c1C(=O)NCCc1ccc(Cl)cc1 | · | · | · | · | -3 | ·
COC(=O)c1ccccc1NC(=O)c1ccc(Cn2cc(Cl)cn2)o1 | 9 | i | ? | i | -2 | -8%
Cc1cc(C)nc(NC(=S)N2CCN(c3ncc(C(F)(F)F)cc3Cl)CC2)c1 | · | · | · | · | 4 | ·
COC(=O)c1sccc1NC(=O)c1cc2c(s1)CCCC2 | -8 | 15µM* | ? | i | -1 | ?
Cc1cc(NC(=O)COc2cc(F)cc(F)c2)n(-c2ccccc2)n1 | · | · | · | · | -5 | ·
COc1ccc(NC(=O)CSc2nnc(-c3n[nH]c4c3CCC4)n2N)cc1OC | · | · | · | · | 2 | ·
COc1ccc(-c2onc(C)c2C)cc1S(=O)(=O)Nc1cc(Cl)ccc1C | · | · | ? | · | -5 | ?
O=C1C=CC(=O)N1Cc1ccccc1 | 16 | i | 16µM* | ? | 8 | ?
NC(=O)C1CCN(c2ncnc(-c3ccc4c(c3)OCCCO4)n2)CC1 | · | i | · | i | · | ·
